Screening results as filed in PubChem BioAssay.
This is a sample that favours compounds with a hit; in the whole collection about 3.1% have one here.
Wnt bcat act – activators of Wnt/beta-catenin signaling. activation, % at 9.35 µM. Wnt/beta-catenin reporter cell assay, activator, plate reader. AID 743398. actives 1.2% (n = 300,000); in the data active means activation above about 30%, passing the limit was not always enough; inconclusive means no clear call, values can overlap the other calls;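 further: 0% = neutral control wells and 100% = positive control wells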
Statin myotox sup – suppressors of simvastatin-induced myotoxicity in C2C12 myotubes. ATP luminescence, 48 h; scaled: DMSO 0, geranylgeraniol control 100. rescue of ATP level, % at 7.49 µM. actives 0.78% (n = 330,000);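 active means mean ATP rescue above about 67%, or every replicate alone reaching that limit, limit read from the data, passing the limit was not always enough; inconclusive means no clear call, values can overlap the other calls; inactive means mean under the limit and some replicate under it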;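 further: myotubes were challenged with 10 µM simvastatin during compound exposure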
esBAF inh – SWI/SNF esBAF complex inhibition | mouse ES cells, Bmi1-luciferase knock-in reporter, 24 h; 100% = twice the neutral-well signal | reporter increase, % at 12.5 µM | actives 2% (n = 350,000) | AID 602393; in the data active means activation above about 40%; inconclusive means no clear call, values can overlap the other calls;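 further: 0% = median of the plate's neutral control wells and 100% = double that signal; a rise in the Bmi1 reporter signal indicates esBAF inhibition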
Rtt109 Vps75 – blocks Candida albicans Rtt109/Vps75 acetyltransferase activity; inhibition, % at 34.9 µM; actives 0.16% (n = 330,000); AID 540336; purified Rtt109/Vps75, ThioGlo CoA-SH fluorescence, 4 h;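 active means inhibition of at least 50% in every replicate; inconclusive means best replicate reaches 50% inhibition but some replicates fall short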
Target sequence (Q5AAJ8 whole entry, looked up): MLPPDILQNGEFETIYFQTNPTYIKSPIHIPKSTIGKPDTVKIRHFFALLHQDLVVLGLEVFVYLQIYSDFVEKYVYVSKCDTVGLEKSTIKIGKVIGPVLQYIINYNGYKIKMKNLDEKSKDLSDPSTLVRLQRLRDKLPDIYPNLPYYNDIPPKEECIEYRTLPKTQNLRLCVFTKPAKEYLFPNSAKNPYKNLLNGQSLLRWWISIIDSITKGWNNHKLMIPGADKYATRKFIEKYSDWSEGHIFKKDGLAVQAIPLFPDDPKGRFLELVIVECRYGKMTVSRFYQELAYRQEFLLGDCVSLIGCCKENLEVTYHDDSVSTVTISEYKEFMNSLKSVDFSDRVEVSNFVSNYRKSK
MITF act – activators of MITF-driven TRPM1 promoter activity in SK-MEL-5 cells. SK-MEL-5 TRPM1-promoter luciferase, 24 h; % of positive control, neutral wells = 0. activation, % at 12.5 µM. actives 0.75% (n = 300,000). AID 588334;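 active means mean activation of at least 80% with every replicate also reaching 80%; inconclusive means mean reaches 80% but some replicate falls short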;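 further: 0% = neutral control wells and 100% = parthenolide positive control wells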
* marks the source's active call; other numbers are inactive results; ? = inconclusive; . = not tested or not shown; ! = not active in a repeat.

SMILES	Wnt bcat act	Statin myotox sup	esBAF inh	Rtt109 Vps75	MITF act
COc1cc(/C=N/NC(=O)c2cccc([N+](=O)[O-])c2)ccc1OCc1ccc(C)cc1	?	-47.0	56.4*	3.9	69.0
C/C(=N\Nc1nc2ccccc2[nH]1)c1ccc2c(c1)OCO2	.	-27.2	11.5	-9.9	26.7
Cc1nc(NC(=O)c2ccccc2O)sc1C	11.4	2.9	34.6	-1.1	?
COc1cc(C(=O)N2CCNCC2)cc(OC)c1OC	0.0	-2.1	-2.9	0.2	.
COC(=O)c1ccc(CSc2ccccc2NC(=S)Nc2cccc(SC)c2)o1	8.9	2.1	53.9*	.	.
CO[C@H]1CN(C)C(=O)c2cc(NC(=O)C3CC3)ccc2OC[C@@H](C)N(C(=O)C2CCOCC2)C[C@H]1C	.	-2.2	-8.2	.	.
O=C(c1cccnc1)N1C[C@H]2[C@@H](c3ccccc31)[C@H](CO)N2C(=O)C1CCOCC1	.	-19.7	-4.4	.	.
CC(=O)N1[C@H](CO)[C@H]2c3ccccc3N(C(=O)c3ccccc3)C[C@H]21	.	4.7	-3.3	.	.
C[C@@H]1CCCCO[C@@H](CN(C)C(=O)Cc2ccccc2)[C@H](C)CN([C@@H](C)CO)C(=O)c2cc(NS(=O)(=O)c3ccc(Cl)cc3)ccc2O1	.	.	12.2	.	.
Cc1ccc(Sc2ncccc2N)cc1	7.2	.	.	.	.
COc1ccc(OC)c(NC(=O)C2CCCN2C(=O)OCc2ccccc2)c1 (stereo not given)	.	27.6	-4.0	-5.9	-3.3
O=C(CSC1=NC2(CCCCC2)N=C1c1ccccc1)Nc1ccc2c(c1)OCCO2	2.3	-2.7	-20.2	170.0*	-10.4
COc1ccccc1N/C(=N/S(=O)(=O)c1ccc(Cl)cc1)c1ccccc1	.	16.5	-7.1	1.8	4.4
CC(=O)c1ccc(-c2nc3ccccc3n2C)o1	.	-12.9	54.7*	.	27.1
CN(C)CC(=O)N[C@@H]1CC[C@H](CC(=O)NCc2ccccc2F)O[C@H]1CO	.	2.3	-2.0	.	.
Cc1occc1C(=O)N/N=C/c1ccccc1[N+](=O)[O-]	44.0*	.	.	-1.5	.
O=C(Nc1ccc2c(c1)nc1n2CCOC1)C1CCCCC1	.	4.4	53.4*	6.6	.
CC(C)Oc1ccc(F)cc1-c1cc(C(=O)Nc2ccccc2)[nH]n1	-3.3	-2.9	6.7	.	.
O=C(c1cc2cc(Br)ccc2[nH]1)N1CCc2ccccc21	4.5	-5.0	30.5	-2.1	15.2
Clc1ccccc1-c1nnc(-c2cccnc2)o1	14.6	20.8	36.7	-0.3	.
CS(=O)(=O)Nc1ccc(C(=O)CSc2nnc(C3CC3)n2C2CC2)cc1	2.4	-0.2	3.5	-13.8	1.3
CCOC(=O)C(C(=O)OCC)C1N=C(N)N=C2Oc3ccccc3N21 (stereo not given)	.	3.0	89.4*	-1.1	33.0
Cc1ccc(NC(=O)C2COc3ccccc3O2)c(C)c1 (stereo not given)	8.4	12.1	45.0*	0.6	30.8
CCOc1ccc2c(=O)c(Oc3ccccc3OCC)coc2c1	0.0	-10.8	64.3*	4.9	55.7
C[C@H](CO)N1C[C@H](C)[C@@H](CN(C)S(=O)(=O)c2ccc(F)cc2)Oc2cc(-c3cccc(F)c3)ccc2S1(=O)=O	.	7.0	7.4	.	.
SMILES	Wnt bcat act	Statin myotox sup	esBAF inh	Rtt109 Vps75	MITF act
N/C(=N\OC(=O)c1ccco1)c1cccnc1	37.7*	.	.	6.8	32.2
Cc1ccc(NC(=O)C2COc3ccccc3O2)nc1 (stereo not given)	-3.4	9.0	30.0	-34.9	29.7
O=C(Oc1ccc(/C=N/NC(=O)c2ccccc2O)cc1)c1ccccc1	.	28.0	29.9	1.2	5.4
COc1cccc(NC(=O)N(C)C[C@@H]2Oc3ncc(C#Cc4ccc(F)cc4)cc3C(=O)N([C@@H](C)CO)C[C@H]2C)c1	.	72.5*	7.2	.	.
[N-]=[N+]=CC(=O)c1ccnc(C(=O)C=[N+]=[N-])c1	0.2	93.6*	-11.9	-8.1	.
CN(C)S(=O)(=O)c1cccc(-c2nnc(-c3ccccc3)o2)c1	-0.2	.	.	9.7	85.9*
COc1cccc(C(=O)NCc2ccc(-c3nc4ccccc4s3)cc2)c1	-0.8	-19.7	51.8*	4.8	44.6
Nn1c(-c2cccs2)nc2sc3c(c2c1=O)CCCC3	.	2.3	27.7	-2.5	26.4
S=C(Nc1cccc2ccccc12)NC1CCCCC1	15.1	-1.6	57.4*	-3.6	7.1
COC(=O)c1c(C)[nH]c(C(=O)C(C)OC(=O)C2CC(=O)N(CCc3ccccc3)C2)c1C (stereo not given)	50.1*	18.1	-4.8	-1.3	-7.1
CCN(CC)c1ccc2cc(C(=O)c3cccs3)c(=O)oc2c1	0.0	-31.1	72.3*	.	.
Cc1ccc(S(=O)(=O)Nc2ccc3c(c2)C(=O)N([C@@H](C)CO)C[C@@H](C)[C@@H](CN(C)C(=O)Nc2cccc4ccccc24)OCCCC[C@@H](C)O3)cc1	.	.	-2.8	.	.
CN(C)c1ccc(N=c2sc3ccccc3n2C)cc1	51.4*	9.4	81.9*	.	51.3
COc1ccc(NC(=O)CSCc2ccccc2C)cc1	.	-2.3	66.7*	0.5	20.9
O=C(Nc1nnc(C2CC2)s1)c1cc2ccccc2o1	?	-8.3	46.1*	-15.6	65.9
CCOc1ccc(OCCOc2ncnc3ccccc23)cc1	.	-0.6	45.5*	-9.7	32.1
CCCNC(=O)[C@@H]1[C@@H](CO)[C@@H]2Cn3c(ccc(-c4ccccc4OC)c3=O)[C@@H]2N1CC	.	14.6	4.5	.	.
CCCNC(=O)N1C[C@@H](C)[C@@H](OC)CN(C)C(=O)c2cc(NS(C)(=O)=O)ccc2OC[C@H]1C	.	-2.2	-3.5	.	.
COc1cc(NC(=O)c2ccco2)ccc1NC(=O)c1ccccc1Cl	.	-21.3	12.4	4.7	14.9
CN(C)c1ccc(N=Nc2ccc(S(N)(=O)=O)cc2)cc1	42.4*	-13.0	4.2	4.1	67.3
c1csc(-c2nc(NCC3CCCO3)c3ccccc3n2)c1 (stereo not given)	0.2	-14.4	3.5	8.8	-3.8
Brc1ccsc1/C=N/Nc1ccccc1	41.2*	.	.	0.3	.
O=C(NCC1CC1)[C@@H]1[C@@H](CO)[C@@H]2Cn3c(ccc(-c4cccnc4)c3=O)[C@H]1N2C(=O)C1CC1	.	14.7	-3.1	.	.
Cc1noc(C)c1S(=O)(=O)N(C)C[C@H]1Oc2ccc(NS(=O)(=O)c3ccc(Cl)cc3)cc2C(=O)N([C@@H](C)CO)C[C@H]1C	.	10.7	2.5	.	.
Cc1cccc(-n2ncc3c(NCc4ccco4)ncnc32)c1	.	-80.5	81.6*	-0.2	46.6
SMILES	Wnt bcat act	Statin myotox sup	esBAF inh	Rtt109 Vps75	MITF act
CCCC#Cc1cnc2c(c1)C(=O)N([C@H](C)CO)C[C@@H](C)[C@@H](CN(C)C(=O)C1CCCCC1)O2	.	-1.9	-0.5	.	.
CCC(/C=C1\Sc2ccc(OC)cc2N1CCO)=C\c1sc2ccc(OC)cc2[n+]1CCO	-1.0	-117.3	-26.4	114.3*	-95.6
Cc1nc(NC(=O)Nc2ccc(Cl)cc2)sc1C	14.8	3.0	58.3*	-11.8	78.1
COc1ccc(C2C(C#N)=C(N)Oc3cc(C)n(Cc4ccco4)c(=O)c32)cc1 (stereo not given)	-2.2	-7.9	-5.1	6.8	-11.9
CCOC(=O)/C(=N/Nc1ccc(C)cc1)S(=O)(=O)c1ccc(Cl)cc1	.	1.1	54.1*	-1.5	40.0
C[C@H](CO)N1C[C@H](C)[C@@H](CN(C)Cc2ccc(-c3ccccc3)cc2)Oc2c(NC(=O)Nc3ccc4c(c3)OCO4)cccc2C1=O	15.4	-21.2	43.1*!	-0.8	-0.8
